Compound activity deposited in PubChem BioAssay by National Center for Advancing Translational Sciences (NCATS).
Only some compounds are listed: those with a hit (about 18% of all), similar ones and a draw of the others.
TDP1 cell noCPT – qHTS for Inhibitors of human tyrosyl-DNA phosphodiesterase 1 (TDP1): qHTS in cells in absence of CPT | hit rate 15% among 420,000 | Potency, µM (highest dose often 46.2 µM), inactives show at the highest dose activity change, negative = growth inhibition, most hits filed as inhibitors | AID 686978, 2013 | DT40 Tdp1-/- hTDP1 cells, no CPT, ATP luminescence, 48 h; further: potency means the concentration at half of the fitted maximal effect; nearly all actives have a fitted effect of over 55% in size
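Chicken DT40 Tdp1-/- cells complemented with human TDP1, screened without camptothecin (DMSO vehicle only), 400 cells/well. Compounds pin-transferred, cells incubated at 37 °C for at least 48 hr. Growth read as ATP-dependent luminescence (CellTiter-Glo, 30 min at RT).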
LDHA inh – qHTS assay for inhibitors of human lactate dehydrogenase; L-lactate dehydrogenase A chain (Homo sapiens), P00338; purified LDHA, NADH/diaphorase-resazurin fluorescence; stronger effect = lower value; activity change, % (values are at about 110 or 230 µM); hit rate 0.15% among 480,000; AID 1347041, 2019; in the data active means activity change below about -30%; inconclusive means mostly about -25% to -30%;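 further: plate controls were DMSO wells for no effect and wells without enzyme for full effect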
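Human LDH5 (2 nM) was incubated with 0.06 mM NADH and 0.2 mM pyruvate for 5 min at room temperature in Tris pH 7.4. Remaining NADH was coupled through diaphorase/resazurin, and resorufin fluorescence was read at 0 and 20 min.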
RORgamma inh – qHTS for inhibitors of ROR gamma transcriptional activity; Nuclear receptor ROR-gamma (Mus musculus), P51450; Drosophila S2 Gal4-RORgamma UAS-luciferase reporter, 20 h; Potency, µM (highest dose often 53.6 µM), inactives show at the highest dose activity change, negative = inhibition, most hits filed as inhibitors; hit rate 5.4% among 310,000; AID 2551, 2010; further: potency means the concentration at half of the fitted maximal effect; nearly all actives have a fitted effect of over 60% in size
Target sequence (P51450 whole entry, looked up, the tested form may be a part): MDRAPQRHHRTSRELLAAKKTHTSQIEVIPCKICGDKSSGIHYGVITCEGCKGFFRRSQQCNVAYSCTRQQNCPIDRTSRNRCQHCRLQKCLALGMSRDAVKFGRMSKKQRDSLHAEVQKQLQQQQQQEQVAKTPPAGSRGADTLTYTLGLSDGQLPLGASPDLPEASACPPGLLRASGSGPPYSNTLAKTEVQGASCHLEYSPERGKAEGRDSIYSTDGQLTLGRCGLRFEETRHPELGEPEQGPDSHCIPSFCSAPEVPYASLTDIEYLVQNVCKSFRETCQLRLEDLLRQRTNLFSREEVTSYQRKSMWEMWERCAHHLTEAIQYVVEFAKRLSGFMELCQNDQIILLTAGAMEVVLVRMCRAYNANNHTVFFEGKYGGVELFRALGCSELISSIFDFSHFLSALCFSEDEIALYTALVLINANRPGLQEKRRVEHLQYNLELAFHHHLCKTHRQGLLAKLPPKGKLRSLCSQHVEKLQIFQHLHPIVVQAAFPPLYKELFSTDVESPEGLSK
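Compounds are pin-transferred onto Drosophila Schneider cells expressing a copper-inducible Gal4–ROR gamma transactivation domain fusion. After 1 hr, copper sulfate is added to 700 uM final; luciferase is read 20 hr later.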
TDP1 cell CPT – qHTS for Inhibitors of human tyrosyl-DNA phosphodiesterase 1 (TDP1): qHTS in cells in presence of CPT; hit rate 12% among 420,000; AID 686979, 2013; chicken DT40 Tdp1-/-;hTDP1 cells + 20 nM CPT, ATP luminescence, 48 h; Potency, µM (doses to about 46.2 µM), without a hit: top-dose activity change, negative = growth inhibition, most hits filed as inhibitors; further: potency means the concentration at half of the fitted maximal effect; nearly all actives have a fitted effect of over 55% in size
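Chicken DT40 Tdp1-/- cells complemented with human TDP1, 400 cells/well, exposed to compounds plus 20 nM camptothecin for at least 48 h at 37 C; viability read as ATP content by CellTiter-Glo luminescence.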
IL1B secr inh – qHTS for Inhibitors of Inflammasome Signaling: IL-1-beta AlphaLISA Primary Screen; THP-1 LPS/ATP IL-1B secretion, AlphaLISA, 16 h; stronger effect = lower value; activity change, % at 57.5 µM; hit rate 4.7% among 360,000; in the data active means activity change below about -50%; inconclusive means mostly about -30% to -49%
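Secreted IL-1B measured by AlphaLISA bead assay after 16 h compound exposure of THP-1 cells; compounds (final up to 57.5 uM) added 1 h before LPS (250 ng/mL) and ATP (1.25 mM) stimulation; lower signal means less secretion.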
Gal4-VP16 FLuc – VP16 counterscreen qHTS for inhibitors of ROR gamma transcriptional activity; Drosophila S2 Gal4-VP16 UAS-luciferase, luminescence, 20 h; Potency, µM (doses to about 53.6 µM), inactives show at the top dose activity, negative = inhibition, hits mostly inhibitors; hit rate 3.5% among 310,000;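 further: Gal4-VP16 expression switched on by copper sulfate through the metallothionein promoter; potency means the concentration at half of the fitted maximal effect; nearly all actives have a fitted effect of over 50% in size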
Numbers without * were called inactive; i = inactive; ? = inconclusive; . = not tested or not shown; ! = not active in a repeat; [ ] = dose if it differs, or a comment. Unless noted, the call rests on the fitted dose curve; in most records, active means well fitted curve in the direction sought with a large enough effect; inconclusive means small, poorly fitted or top-dose-only effect, or another doubt; inactive means no such curve, though single readings can be large; an effect the other way counts as inactive or inconclusive. Unless noted, on the % scale 0 is the no-effect control and ±100 the full control effect.

SMILES	TDP1 cell noCPT	LDHA inh	RORgamma inh	TDP1 cell CPT	IL1B secr inh	Gal4-VP16 FLuc
CCOC(=O)C1=NOC2(C1)C(=O)Nc1ccc(OC(F)(F)F)cc12 (configuration not stated)	16µM*	-2	.	?	-11	.
CCOc1ccc2c(=O)c(Oc3cccc(OC)c3)coc2c1	.	-5	.	.	.	.
Cc1ccc(-c2csc(Nc3ccc4c(c3)OCO4)n2)cc1C	.	0	.	.	.	.
O=C(c1cccs1)N1CCCC(N2CCN(c3cccc(C(F)(F)F)c3)CC2)C1 (configuration not stated)	?	-7	?	?	i	-7%
O=S1(=O)CCO[C@H]2Cc3ccccc3[C@H]2N1Cc1ccccc1F	?	0	-21%	23µM*!	-20	-5%
Cc1cccc(Cc2c(C)nc3nc(C(F)(F)F)[nH]n3c2=O)c1	.	7	.	.	.	.
COc1cccc(/C=C2\SC(=S)N(CCC(=O)NC3C=CS(=O)(=O)C3)C2=O)c1 (configuration not stated)	?	-1	-23%	?	-67*	0%
Cc1ccc(C)c(OC(=O)c2ccc(CSc3ccc(Cl)cc3)cc2)c1C	.	5	.	.	.	.
O=C(NCc1cccs1)C(c1ccccc1)c1ccccc1	.	-1	.	.	.	.
CC(=O)c1ccc(N2CCN(C(=O)CCS(=O)(=O)c3ccc(C)cc3)CC2)cc1	15µM*	-1	30%	?	14	11%
O=C(COc1cccc2c1CCN(Cc1ccc(Br)cc1)C2=O)NCc1ccco1	23µM*	-5	?	18µM*	-28	-8%
c1coc(-c2nnc(-c3ccco3)nn2)c1	12µM*	49	?	5.8µM*	-76*	?
O=C(N/N=C/c1ccc(OC2CSC2)cc1)c1ccc(CN2CCOCC2)cc1	?	-5	-8%	-11%	0	-7%
O=C(NNC(=O)c1ccc([N+](=O)[O-])o1)c1ccccc1	?	4	11µM*	?	-15	18µM*
Nc1nc(N)c(N=Nc2ccccc2)c(=O)[nH]1	5.8µM*	-2	.	21µM*	?	.
COc1ccc(NC(=O)O/N=C2/CCCc3ccc(OC)cc32)cc1	?	3	-14%	?	11	2%
COc1ccc(Cc2nc(C)c(-c3ccccc3)s2)cc1OC	.	5	.	.	.	.
CC(Oc1ccc(Cl)cc1)c1ccnn1S(=O)(=O)c1ccc(Cl)cc1 (configuration not stated)	-14%	-4	34%	-12%	-21	-2%
O=C(c1cc(C2CC2)on1)N1CCCC(N2CCN(c3cccc(C(F)(F)F)c3)CC2)C1 (configuration not stated)	?	-2	0%	?	-58*	-10%
S=c1[nH]c(-c2cccc(Cl)c2)cs1	.	-8	.	.	.	.
COc1ccc(C(CNC(=O)COc2ccccc2C)N2CCCCC2)cc1 (configuration not stated)	16µM*	1	.	21µM*	-6	.
NS(=O)(=O)c1ccc(NC(=O)Cc2c(F)cccc2Cl)cc1	-8%	-1	14%	-5%	4	-5%
COc1ccc(C)c2sc(N(Cc3cccnc3)C(=O)c3ccc(S(=O)(=O)N(C)C)cc3)nc12	.	-3	.	.	.	.
CC(=O)c1cccc(CN2CCCC(C(=O)Nc3ccc(-c4ccco4)cc3)C2)c1 (configuration not stated)	?	0	2%	15µM*	-18	1%
Cc1ccc2nc3c(cc(C(=O)NCc4ccco4)c(=N)n3Cc3ccco3)c(=O)n2c1	21µM*	2	-12%	?	6	0%
SMILES	TDP1 cell noCPT	LDHA inh	RORgamma inh	TDP1 cell CPT	IL1B secr inh	Gal4-VP16 FLuc
CC1CCC(NC(=O)CSc2nc3cc([N+](=O)[O-])ccc3o2)CC1 (configuration not stated)	.	7	.	.	.	.
Cc1cc(C)c2c(C)c(C(=O)Nc3cccc4cccnc34)oc2c1	.	-1	.	.	.	.
CC1CCN(C(CNC(=O)c2cc3ccccc3oc2=O)c2cccs2)CC1 (configuration not stated)	.	8	.	.	.	.
COc1ccc(NC(=O)Cn2c(SCc3cc(C)ccc3C)nc3ccncc32)cc1OC	.	-9	.	.	.	.
O=C(c1ccc(CNS(=O)(=O)c2ccc(Br)cc2)cc1)N1CCCCCC1	?	0	?	23µM*	-4	-12%
CCOC(=O)N/C(N)=N/c1nc2ccccc2s1	-29%	0	?	?	50	28µM*
O=C(NC1=NCCS1)c1cc2ccccc2o1	-9%	0	7.1µM*	-16%	-1	8.9µM*
C=Cc1ccc(CN2C(=O)N(c3cccc(Cl)c3)S(=O)(=O)c3ccccc32)cc1	?	-6	.	12µM*	.	.
CCN(C(=O)Cn1c(=O)oc2cc(S(=O)(=O)N3CCCCCC3)ccc21)c1cccc(C)c1	21µM*	-4	.	?	.	.
CC(=O)c1cccc(S(=O)(=O)NCC(=O)O)c1	.	-4	.	.	.	.
Cc1cc(C)cc(NC(=O)CSc2ccc(S(=O)(=O)N3CCOCC3)cn2)c1	.	-5	.	.	.	.
CC(C)C(=O)Nc1ccc(Cl)c(C(N)=O)c1	.	15	.	.	.	.
Cc1ccc(S(=O)(=O)N2CCN(c3ncnc4sccc34)CC2)cc1	3.3µM*	2	?	7.3µM*	-10	5µM*
Cc1cc(C)n(Cc2ccc(Cl)cc2Cl)c(=O)c1S(=O)(=O)c1ccccc1	23µM*	2	29%	?	11	-23%
COc1ccc(S(=O)(=O)N2CCc3ccccc32)cc1C(=O)OCC(=O)Nc1ccccc1	.	-14	.	.	.	.
COc1ccc(C(=O)NNC(=O)c2cccc(S(=O)(=O)N3CCOCC3)c2)cc1	-11%	-5	.	-14%	22	.
N#C/C(=C/c1ccco1)C(=O)Nc1ccc(N2CCOCC2)cc1	.	7	.	.	.	.
C(=Nc1ccc(Nc2ccccc2)cc1)c1ccc2ccccc2c1	12µM*	0	?	13µM*	-69*	13µM*
CC(Sc1nnnn1C(C)(C)C)C(=O)c1cccc(Cl)c1 (configuration not stated)	.	0	.	.	.	.
CC(C)N1CCc2c(sc(NC(=O)CN3C(=O)c4ccccc4C3=O)c2C(N)=O)C1	19%	-8	-1%	-2%	22	5%
CS(=O)(=O)c1ccc(S(=O)CC(=O)OCc2ccccc2)c([N+](=O)[O-])c1 (configuration not stated)	0.33µM*	32	4.5µM*	0.23µM*	-163*	4.5µM*
